Where “and” joins values, the source holds several entries; their conditions need not be identical. Equal entries are not always repeated.

Z-score data for 17 compounds are collected here from PubChem BioAssay.

The nature of this assay: survival rescue of mitochondrial mutant cells in low glucose, primary screen, MELAS cybrids, Rieske KO mouse fibroblasts, CellTiter-Glo (AID 1508586).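 Further: test concentration not given here; z relative to plate mean and SD of compound and empty wells.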 The note with it: Rieske KO mouse fibroblast survival, CellTiter-Glo 72 h. (In general: ATP-based viability assays read luminescence as a measure of living cells.)
For the compound `Cc1cccc(C)c1NC(=O)CN1CCCC1=O`, the z-score amounted to 0.685.

In turn, `CC(=O)[C@H]1CC[C@H]2[C@@H]3CC[C@H]4C[C@H](O)CC[C@]4(C)[C@H]3C(=O)C[C@]12C` displayed a z-score of 0.0524.

The compound `CC(C)c1c(CN(C)C(C)Cc2ccccc2)n(C)n(-c2ccccc2)c1=O` (configuration not stated) showed a z-score of 0.158.

Compound `Cn1c(CCCC(=O)O)nc2cc(N(CCCl)CCCl)ccc21` displayed a z-score of -0.135.

In turn, `COc1ccc(CN2CCNCC2)c(OC)c1OC` showed a z-score of 0.274.

Compound `c1ccc(C2CC2)c(OCC2=NCCN2)c1` came in with a z-score of -0.25.

`Fc1ccc(C(OCCN2CCN(CCCc3ccccc3)CC2)c2ccc(F)cc2)cc1` showed a z-score of 0.399.

In turn, `C[C@]12CC[C@H](O)CC1=CC[C@@H]1[C@@H]2CC[C@]2(C)C(=O)CC[C@@H]12` gave a z-score of -0.656.

Consider `O=C(O)Cc1ccccc1`, for which the z-score is 0.0978.

In the case of `NCC1(CC(=O)O)CCCCC1`, the z-score was -0.399 and 0.119.

On to `CCCC[N+]1(C)[C@@H]2CC(OC(=O)[C@H](CO)c3ccccc3)C[C@H]1[C@@H]1O[C@@H]12` (some centres not stated), for which the z-score is -0.588 and -0.226.

Compound `CNCC(=O)c1ccc(O)c(O)c1` gave a z-score of -0.269.

Take `CC(C)NCC(O)c1ccc(N)c(C#N)c1` (configuration not stated): the z-score was 1.18.

The compound `CN1C[C@@H](NS(=O)(=O)N(C)C)C[C@@H]2c3cccc4c3c(cn4C)C[C@H]21` displayed a z-score of 0.143.

`O=C1NCN(c2ccccc2)C12CCN(CC1COc3ccccc3O1)CC2` (configuration not stated) registered a z-score of 1.51.

`COc1ccc(C(=O)c2c(C)n(CCN3CCOCC3)c3ccccc23)cc1` registered a z-score of 0.082.

On to `N#CC(C#N)=Cc1ccc(O)c(O)c1`, for which the z-score was -0.257.
